{
  "source": "PubChem BioAssay AID2283109",
  "about": "(EPA ToxCast)",
  "target": "human CYP3A5, CYP3A5 (gene 1577) (UniProt P20815)",
  "sequence (P20815 whole entry, looked up)": "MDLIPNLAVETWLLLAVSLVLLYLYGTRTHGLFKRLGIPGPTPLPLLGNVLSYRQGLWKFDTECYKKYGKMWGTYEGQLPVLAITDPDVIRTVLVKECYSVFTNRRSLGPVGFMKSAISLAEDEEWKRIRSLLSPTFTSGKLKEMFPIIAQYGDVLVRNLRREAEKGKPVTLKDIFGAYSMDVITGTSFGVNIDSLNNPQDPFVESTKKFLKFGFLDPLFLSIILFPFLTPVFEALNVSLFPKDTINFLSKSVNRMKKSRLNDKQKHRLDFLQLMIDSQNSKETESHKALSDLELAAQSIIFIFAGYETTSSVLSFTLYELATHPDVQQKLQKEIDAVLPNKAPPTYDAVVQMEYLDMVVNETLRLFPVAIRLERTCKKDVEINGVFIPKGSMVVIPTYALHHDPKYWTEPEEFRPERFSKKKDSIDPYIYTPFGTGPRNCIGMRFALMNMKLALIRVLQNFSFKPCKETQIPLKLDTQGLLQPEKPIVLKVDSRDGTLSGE",
  "experiment": "NVS_ADME_hCYP3A5: NovaScreen (NVS) CYP450-related Enzyme Activity (ADME) Assay for human CYP3A5",
  "description": "NVS_ADME_hCYP3A5 is a biochemical, single-readout assay that uses extracted gene-proteins in a cell-free assay. Measurements were taken 0.5 hour after chemical dosing in a 96-well plate.NVS_ADME_hCYP3A5 is one of one assay component(s) measured or calculated from the NVS_ADME_hCYP3A5 assay. It is designed to make measurements of enzyme activity, a form of enzyme reporter, as detected with fluorescence intensity signals by Fluorescence technology.Data from the assay component NVS_ADME_hCYP3A5 was analyzed into 1 assay endpoint. This assay endpoint, NVS_ADME_hCYP3A5, was analyzed in the positive analysis fitting direction relative to Acetonitrile as the negative control and baseline of activity. Using a type of enzyme reporter, loss-of-signal activity can be used to understand changes in the enzymatic activity as they relate to the gene CYP3A5. Furthermore, this assay endpoint can be referred to as a primary readout, because this assay has produced […] where this one serves a enzymatic activity function. To generalize the intended target to other relatable targets, this assay endpoint is annotated to the cyp intended target family, where the subfamily is xenobiotic metabolism. […]",
  "note": "Several values for one entry are separate records, joined by “and”; a condition that tells them apart may be missing. Equal entries are not always repeated. Activity calls are given as the source filed them. How the source made its calls: active means hit-call score of the fitted dose curve at least 0.9, where 1 is the maximum; inactive means score below 0.9.",
  "data": [
    {"smiles": "C#C[C@]1(O)CC[C@H]2[C@@H]3CCc4cc(O)ccc4[C@H]3CC[C@@]21C", "values": [
      {"measurement": "AC50", "result": "1.84 µM (active) and 3.89 µM (active) and 1.71 µM (active)"}
    ]}
  ]
}
